# TrxR1 substrate: rat thioredoxin reductase 1 substrate activity | O89049 | Potency, µM (top dose mostly 114 µM), for inactives: at the highest dose activity change, negative = substrate turnover | 0.01% of 390,000 active | purified TrxR1 substrate turnover, NADPH consumption readout | AID 588456; further: potency means the concentration at half of the fitted maximal effect; nearly all actives have a fitted effect of over 50% in size
#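 Rat TrxR1, dispensed at 90 nM, was prereduced with 400 uM NADPH (final) for 5 min at ~22 deg C, then incubated with compound 15 min before 400 uM selenite. A first-read NADPH fluorescence drop versus no-compound background flagged substrates.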
# Coupling enz: counter-screen for Giardia aldolase inhibitors: coupling enzyme system; coupling enzyme system counterscreen, AmpLite Red fluorescence; 0.67% of 290,000 active; activity change, negative = inhibition, % at 58.2 µM, hits read low; in the data active means activity change below about -30%
#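 Compounds tested against the coupling enzymes alone at 57.5 uM final; readout was AmpLite Red fluorescence (525/598 nm) after 20 min at RT.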
# mIDH1 inhibitor: human IDH1 R132H inhibition. O75874. IDH1-R132H enzyme, NADPH consumption, diaphorase/resazurin fluorescence. Potency, µM (top dose mostly 76.6 µM), for the others: at the highest dose activity change, negative = inhibition, hits mostly inhibitors. 0.093% of 390,000 active. AID 602179; further: potency means the concentration at half of the fitted maximal effect; nearly all actives have a fitted effect of over 65% in size
#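 IDH1-R132H (0.5 ug/mL dispensed) in pH 7.5 Tris buffer was preincubated 30 min with compound, then given a substrate mix of 0.016 mM NADPH and 2 mM alpha-KG for 80 min at room temperature; remaining NADPH was read by diaphorase/resazurin fluorescence.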
# TrxR1 inh: blocks rat thioredoxin reductase 1; recombinant rTrxR1, NADPH fluorescence consumption, selenite substrate; O89049; 1% of 390,000 active; Potency, µM (top dose mostly 114 µM), without a hit: at the highest dose activity change, negative = inhibition, most hits filed as inhibitors; further: potency means the concentration at half of the fitted maximal effect; nearly all actives have a fitted effect of over 65% in size
#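 Rat TrxR1 (90 nM in the dispensed reagent) was pre-reduced with 400 uM NADPH for 5 min at room temperature, then incubated with compound for 15 min. After 400 uM selenite was added, NADPH fluorescence (Ex 340/Em 450 nm) was followed for 8 min.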
# Eya2 inh: blocks the phosphatase activity of human Eya2. Potency, µM (doses to about 76.9 µM), inactives show at the highest dose activity, negative = inhibition, hits mostly inhibitors. 0.006% of 330,000 active. recombinant Eya2, OMFP fluorescence dephosphorylation (OMFP is methylfluorescein phosphate). O00167; further: potency means the concentration at half of the fitted maximal effect
# Target sequence (O00167 whole entry, looked up): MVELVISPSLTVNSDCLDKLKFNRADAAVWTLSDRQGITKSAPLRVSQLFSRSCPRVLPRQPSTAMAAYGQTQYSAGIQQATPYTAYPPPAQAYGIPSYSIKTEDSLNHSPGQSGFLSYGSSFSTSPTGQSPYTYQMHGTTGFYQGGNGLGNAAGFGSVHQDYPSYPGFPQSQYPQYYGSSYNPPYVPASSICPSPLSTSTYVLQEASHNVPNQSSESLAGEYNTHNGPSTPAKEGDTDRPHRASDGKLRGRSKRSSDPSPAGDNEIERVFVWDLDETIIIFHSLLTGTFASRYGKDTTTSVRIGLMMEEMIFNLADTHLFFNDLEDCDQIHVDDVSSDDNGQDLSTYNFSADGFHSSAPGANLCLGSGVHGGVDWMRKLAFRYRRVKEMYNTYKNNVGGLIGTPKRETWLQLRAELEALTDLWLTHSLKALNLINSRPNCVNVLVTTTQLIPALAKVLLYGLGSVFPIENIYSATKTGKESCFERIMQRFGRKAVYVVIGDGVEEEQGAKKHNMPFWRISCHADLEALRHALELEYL
#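 Eya2 protein (added as 0.2 uM solution) was preincubated with compound for 10 min at ambient temperature in 50 mM HEPES pH 7.5, 50 mM NaCl, 5 uM MgCl2, 0.05% BSA, 1 mM DTT. OMFP (added at 50 uM) then reacted 10 min; fluorescence read at 485/525 nm.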
# * = called active by the depositor; u = inconclusive; x = not tested or not shown; [ ] = remark or other dose. The list is not random: actives were taken first. Their share in the collection is about 1.5%. Unless noted, the call rests on the fitted dose curve; in most records, active means well fitted curve in the direction sought with a large enough effect; inconclusive means small, poorly fitted or top-dose-only effect, or another doubt; inactive means no such curve, though single readings can be large; an effect the other way counts as inactive or inconclusive. On the % scale 0 is the no-effect control and ±100 the full control effect.
SMILES,TrxR1 substrate,Coupling enz,mIDH1 inhibitor,TrxR1 inh,Eya2 inh
CC(C)(C)C(=O)Nc1ccc(Sc2ccc([N+](=O)[O-])cc2)cc1,-7%,-8,11%,-6%,-5%
COc1ccc(NC(=O)c2cc(S(=O)(=O)N3CCCC3)ccc2C)cn1,-2%,x,-8%,4%,20%
COc1ccc(-c2ccc(C(C)=O)cc2)cc1C1C2C=CCCC2(C)C(=O)N1Cc1ccccc1 (centres undefined),-12%,-1,x,-29%,x
CC(C(Sc1ccccc1N)c1ccccc1)[N+](=O)[O-] (centres undefined),0%,-1,11%,6.3µM*,-1%
CC1CCN(c2ccc(NC(=S)NC(=O)c3ccc(-c4cccc([N+](=O)[O-])c4)o3)cc2)CC1,-4%,1,-2%,20µM*,8%
COc1ccc(N(C(=O)c2ccco2)C(C(=O)NC2CCCC2)c2ccc(N(C)C)cc2)cc1 (centres undefined),7%[57.1 µM],3,-2%,-10%[57.1 µM],2%
Cc1nc([N+](=O)[O-])c(Br)n1Cc1ccccc1,0%,0,-1%,16µM*,13%
O=C(Nc1cc(Cl)cc(Cl)c1)c1cnn2c1NC(=C1CC1)C=C2C(F)F,7%,x,x,35%,x
C/C(Cn1nnc([N+](=O)[O-])n1)=N\NC(=O)c1ccccc1O,11%[57.1 µM],-35*,36%,32%[57.1 µM],2%
CCS(=O)(=O)c1c([N+](=O)[O-])ncn1C,3%,-1,-2%,0.79µM*,5%
CNC(=O)c1ccc2nc(-c3cccc(C)c3)c(-c3cccc(C)c3)nc2c1,34%,x,x,5%,x
COc1ccc2c(c1)O[C@@H](c1ccc3c(c1)OCO3)[C@H](OC(=O)N[C@H]1CCCc3ccccc31)C2=O,x,1,x,x,x
CC[C@H](C)[C@H](NC(=O)[C@H](N)Cc1ccc(O)cc1)C(=O)N[C@@H](CC(N)=O)C(=O)N[C@@H](CC(C)C)C(=O)N[C@H](C(=O)N[C@@H](C(=O)N[C@@H](CCCN=C(N)N)C(=O)N[C@@H](CCC(N)=O)C(=O)N[C@@H](CCCN=C(N)N)C(=O)N[C@H](Cc1ccc(O)cc1)C(N)=O)[C@@H](C)O)[C@@H](C)CC,x,0,x,x,x
Cc1ccc(S(=O)(=O)Cc2ccc(C(=O)N3CCc4ccccc4C3)o2)cc1,-7%,-2,-10%,71µM*,20%
OC(Cc1ccc2ccccc2n1)c1c(Cl)cccc1Cl (centres undefined),-2%[0.0914 µM],x,x,-1%,x
COC(=O)C(CC(=O)c1ccc(Br)cc1)n1cccn1 (centres undefined),10%,-1,3%,8.9µM*,-8%
O=C(Nc1ccc(F)c(F)c1)c1cnn2c1NC(=C1CC1)C=C2C(F)(F)F,-6%,x,x,0%,x
COc1ccc(Br)c(OC)c1C(=O)NC(=O)Nc1nc(C)cc(C)n1,3%,-31*,34%,18%,15%
CC(C)(C)n1ncc2c(=O)n(Cc3cc(F)ccc3Cl)cnc21,-6%,x,x,-11%,x
Cn1cnc([N+](=O)[O-])c1Oc1cccc2ccccc12,-5%,0,4%,8.9µM*,-1%
Nc1scc2c(C(=O)N/N=C/c3ccc(Cl)cc3)nn(-c3ccccc3)c(=O)c12,-18%,-48*,-4%,-27%,6%
Cc1ccc2cccc(Oc3ccc([N+](=O)[O-])cc3[N+](=O)[O-])c2n1,-7%,-29,26%,u,5%
Cc1nc2scc(-c3ccco3)c2c(=O)n1/N=C/N(C)C,11%,2,2%,32µM*,-13%
COC(=O)c1ccc([C@H]2Nc3ccc(S(=O)(=O)Nc4ccc(C)cc4)cc3[C@H]3C=CC[C@H]32)cc1,3%,x,15%,50µM*,x
O=[N+]([O-])c1ccc(O/N=[N+](\[O-])N2CCN(c3ccccc3)CC2)c([N+](=O)[O-])c1,-7%,x,x,32µM*,x
SMILES,TrxR1 substrate,Coupling enz,mIDH1 inhibitor,TrxR1 inh,Eya2 inh
CN(C)CCNc1nc(-c2ccco2)c2c(c1C#N)CC(C)(C)OC2,50%,-3,9%,u,-1%
CCC(C)C(NC(=O)OC(C)(C)C)C(=O)NC1COC2CC(n3ccc(=O)[nH]c3=O)OC12 (centres undefined),4%,2,x,11%,x
Cc1cc(C2C(C#N)=C(N)SC(N)=C2C#N)c(C)s1,-5%,-14,-6%,32µM*,18%
O=C1C=C(Nc2ccccc2)c2ccccc2C1=O,-7%[57.1 µM],-49*,22%,18%[57.1 µM],11%
CCOC(=O)c1oc2ccccc2c1NC(=O)c1ccco1,-2%,x,-14%,5%,0%
CC[C@H](C)[C@H](NC(=O)CNC(=O)[C@H](CCCNC(=N)N)NC(=O)CNC(=O)[C@@H](NC(=O)[C@H](Cc1ccc(O)cc1)NC(=O)[C@H](Cc1c[nH]c2ccccc12)NC(=O)[C@H](C)NC(=O)[C@@H]1CCCN1C(=O)[C@H](CC(N)=O)NC(=O)[C@@H](NC(=O)[C@H](CC(=O)O)NC(=O)[C@@H]1CCCN1C(=O)[C@@H](N)[C@@H](C)O)[C@@H](C)CC)[C@@H](C)O)C(=O)N[C@@H](CCCNC(=N)N)C(=O)N1CCC[C@H]1C(=O)N[C@H](C(=O)NCC(=O)N[C@@H](CCCNC(=N)N)C(=O)N[C@@H](Cc1ccccc1)C(N)=O)C(C)C,x,0,x,x,x
